Assay results: the supplement of paper PMC10849652
The full data set covers some 7,900 targets. This sample favours those with a hit. About 0.6% of all pairs of compound and target were hits.

Assays:
Assay in all cases: log2 fold change, soluble protein after heating vs DMSO (PISA); higher = thermal stabilisation; K562 cells, 10 uM, 30 min; active = over 0.2 and 3.5 SD of the protein, either way, in both replicates (recomputed)
saracatinib = compound: CN1CCN(CCOc2cc(OC3CCOCC3)c3c(Nc4c(Cl)ccc5c4OCO5)ncnc3c2)CC1 [saracatinib]
Method in brief: (§1)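 K562 cells at 2×10^6 cells/mL were treated with 10 μM compound for 30 min. Aliquots were heated for 3 min across 48°C-58°C, pooled, and extracted in PBS with 0.5% NP-40 at 4°C; soluble protein was the supernatant after 21,000xg for 90 min. Soluble protein was quantified by TMTpro 16plex LC-MS/MS with channel sums equalised, and reported as log2 fold change in thermal stability against DMSO controls, with values from duplicates.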

sotrastaurin = compound: CN1CCN(c2nc(C3=C(c4c[nH]c5ccccc45)C(=O)NC3=O)c3ccccc3n2)CC1 [sotrastaurin]
Method in brief: as §1

alvocidib = compound: CN1CC[C@H](c2c(O)cc(O)c3c(=O)cc(-c4ccccc4Cl)oc23)[C@H](O)C1 [alvocidib]
Method in brief: as §1

Tubastatin A = compound: CN1CCc2c(c3ccccc3n2Cc2ccc(C(=O)NO)cc2)C1 [Tubastatin A]
Method in brief: as §1

[1] = compound: CNC(=O)C1=CC=CC=C1NC2=NC(=NC=C2Cl)NC3=C(C=C(C=C3)N4CCOCC4)OC
Method in brief: as §1

defactinib = compound: CNC(=O)c1ccc(Nc2ncc(C(F)(F)F)c(NCc3nccnc3N(C)S(C)(=O)=O)n2)cc1 [defactinib]
Method in brief: as §1

rucaparib = compound: CNCc1ccc(-c2[nH]c3cc(F)cc4c3c2CCNC4=O)cc1 [rucaparib]
Method in brief: as §1

[2] = compound: CNc1nc(-c2ccc3c(N)n[nH]c3c2)cc(N2C[C@@H](C(=O)NC3CCCCC3)CC[C@H]2C)n1
Method in brief: as §1

encorafenib = compound: COC(=O)N[C@@H](C)CNc1nccc(-c2cn(C(C)C)nc2-c2cc(Cl)cc(NS(C)(=O)=O)c2F)n1 [encorafenib]
Method in brief: as §1

[3] = compound: COC(=O)[C@H](CCSC)NC(=O)C1=C(C=C(C=C1)NC[C@H](CS)N)C2=CC=CC=C2
Method in brief: as §1

[4] = compound: COC1=CC=C(C=C1)CN2C=CC3=C2C=C(C=C3)C(=O)NO
Method in brief: as §1

filanesib = compound: CON(C)C(=O)N1N=C(c2cc(F)ccc2F)S[C@@]1(CCCN)c1ccccc1 [filanesib]
Method in brief: as §1

zotarolimus = compound: CO[C@H]1C[C@@H]2CC[C@@H](C)[C@@](O)(O2)C(=O)C(=O)N2CCCC[C@H]2C(=O)O[C@H]([C@H](C)C[C@@H]2CC[C@H](n3cnnn3)[C@H](OC)C2)CC(=O)[C@H](C)/C=C(\C)[C@@H](O)[C@@H](OC)C(=O)[C@H](C)C[C@H](C)/C=C/C=C/C=C/1C [zotarolimus]
Method in brief: as §1

idasanutlin = compound: COc1cc(C(=O)O)ccc1NC(=O)[C@@H]1N[C@@H](CC(C)(C)C)[C@](C#N)(c2ccc(Cl)cc2F)[C@H]1c1cccc(Cl)c1F [idasanutlin]
Method in brief: as §1

alisertib = compound: COc1cc(Nc2ncc3c(n2)-c2ccc(Cl)cc2C(c2c(F)cccc2OC)=NC3)ccc1C(=O)O [alisertib]
Method in brief: as §1

[5] = compound: COc1cc2nc(-c3cc(F)ccc3O)nc(N[C@@H]3CNC[C@H]3C(C)(C)O)c2cc1OC
Method in brief: as §1

gefitinib = compound: COc1cc2ncnc(Nc3ccc(F)c(Cl)c3)c2cc1OCCCN1CCOCC1 [gefitinib]
Method in brief: as §1

[6] = compound: COc1cccc2cc(-c3nc([C@H]4CC[C@H](C(=O)O)CC4)n4ncnc(N)c34)[nH]c12
Method in brief: as §1

lapatinib = compound: CS(=O)(=O)CCNCc1ccc(-c2ccc3ncnc(Nc4ccc(OCc5cccc(F)c5)c(Cl)c4)c3c2)o1 [lapatinib]
Method in brief: as §1

pictilisib = compound: CS(=O)(=O)N1CCN(Cc2cc3nc(-c4cccc5[nH]ncc45)nc(N4CCOCC4)c3s2)CC1 [pictilisib]
Method in brief: as §1

Measured: log2 fold change

SMARCAD1 isoform 2 (UniProt Q9H4L7)
UniProt Q9H4L7, sequence (Q9H4L7 whole entry, looked up): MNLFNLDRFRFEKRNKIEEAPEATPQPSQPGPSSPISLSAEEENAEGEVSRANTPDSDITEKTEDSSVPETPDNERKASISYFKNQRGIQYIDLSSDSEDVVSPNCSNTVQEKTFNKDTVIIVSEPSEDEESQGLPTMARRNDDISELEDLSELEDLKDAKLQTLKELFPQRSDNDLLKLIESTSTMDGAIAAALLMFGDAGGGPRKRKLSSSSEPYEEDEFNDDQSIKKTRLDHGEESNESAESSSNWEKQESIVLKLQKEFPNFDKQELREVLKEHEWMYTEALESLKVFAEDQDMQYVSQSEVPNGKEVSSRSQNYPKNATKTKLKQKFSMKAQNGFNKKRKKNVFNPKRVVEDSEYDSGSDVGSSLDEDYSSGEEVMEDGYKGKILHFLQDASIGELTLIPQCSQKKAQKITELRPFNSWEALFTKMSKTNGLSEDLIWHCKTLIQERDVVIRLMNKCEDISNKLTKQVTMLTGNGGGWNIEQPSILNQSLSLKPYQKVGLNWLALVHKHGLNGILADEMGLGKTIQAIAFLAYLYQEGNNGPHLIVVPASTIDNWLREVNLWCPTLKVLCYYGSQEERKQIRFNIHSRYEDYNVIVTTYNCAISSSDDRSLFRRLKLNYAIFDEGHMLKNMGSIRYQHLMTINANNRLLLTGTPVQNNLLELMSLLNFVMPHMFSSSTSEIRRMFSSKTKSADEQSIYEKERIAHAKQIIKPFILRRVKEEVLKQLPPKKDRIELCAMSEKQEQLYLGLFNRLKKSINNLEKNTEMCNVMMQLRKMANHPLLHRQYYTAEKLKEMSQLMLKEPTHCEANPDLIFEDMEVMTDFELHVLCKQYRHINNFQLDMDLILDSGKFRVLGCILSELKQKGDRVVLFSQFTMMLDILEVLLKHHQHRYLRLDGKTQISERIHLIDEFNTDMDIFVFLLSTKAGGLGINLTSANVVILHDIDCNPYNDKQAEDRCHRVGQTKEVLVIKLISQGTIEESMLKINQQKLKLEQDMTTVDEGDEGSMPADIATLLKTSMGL
inactive: saracatinib -0.086 | sotrastaurin -0.043 | alvocidib -0.243 | Tubastatin A 0.053 | [1] 0.016 | defactinib -0.099 | rucaparib -0.056 | [2] 0.035 | encorafenib 0.029 | [3] -0.023 | [4] 0.027 | filanesib -0.098 | zotarolimus 0.028 | idasanutlin -0.073 | alisertib -0.026 | [5] 0.06 | gefitinib -0.062 | [6] -0.004 | lapatinib 0.026 | pictilisib 0.07

SMAD2 (UniProt Q15796)
UniProt Q15796, sequence (Q15796 whole entry, looked up): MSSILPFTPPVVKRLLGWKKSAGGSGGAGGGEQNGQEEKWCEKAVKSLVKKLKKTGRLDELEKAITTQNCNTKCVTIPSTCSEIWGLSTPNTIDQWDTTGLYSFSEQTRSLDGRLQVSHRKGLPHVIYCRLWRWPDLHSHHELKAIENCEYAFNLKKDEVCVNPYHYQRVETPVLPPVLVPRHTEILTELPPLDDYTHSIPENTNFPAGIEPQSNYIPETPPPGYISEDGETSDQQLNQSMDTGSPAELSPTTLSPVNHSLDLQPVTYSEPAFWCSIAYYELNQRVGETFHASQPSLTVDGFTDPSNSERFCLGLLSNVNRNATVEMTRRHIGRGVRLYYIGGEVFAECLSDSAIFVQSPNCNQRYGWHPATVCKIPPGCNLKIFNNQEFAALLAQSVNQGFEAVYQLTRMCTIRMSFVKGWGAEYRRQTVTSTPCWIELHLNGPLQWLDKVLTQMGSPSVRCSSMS
inactive: saracatinib 0.001 | sotrastaurin -0.235 | alvocidib -0.316 | Tubastatin A 0.016 | [1] 0.025 | defactinib -0.142 | rucaparib 0.043 | [2] 0.039 | encorafenib -0.045 | [3] -0.052 | [4] -0.011 | filanesib 0.091 | zotarolimus 0.043 | idasanutlin 0 | alisertib 0.032 | [5] -0.016 | gefitinib 0.117 | [6] -0.032 | lapatinib 0.043 | pictilisib 0.102

SLC6A6 (UniProt P31641)
UniProt P31641, sequence (P31641 whole entry, looked up): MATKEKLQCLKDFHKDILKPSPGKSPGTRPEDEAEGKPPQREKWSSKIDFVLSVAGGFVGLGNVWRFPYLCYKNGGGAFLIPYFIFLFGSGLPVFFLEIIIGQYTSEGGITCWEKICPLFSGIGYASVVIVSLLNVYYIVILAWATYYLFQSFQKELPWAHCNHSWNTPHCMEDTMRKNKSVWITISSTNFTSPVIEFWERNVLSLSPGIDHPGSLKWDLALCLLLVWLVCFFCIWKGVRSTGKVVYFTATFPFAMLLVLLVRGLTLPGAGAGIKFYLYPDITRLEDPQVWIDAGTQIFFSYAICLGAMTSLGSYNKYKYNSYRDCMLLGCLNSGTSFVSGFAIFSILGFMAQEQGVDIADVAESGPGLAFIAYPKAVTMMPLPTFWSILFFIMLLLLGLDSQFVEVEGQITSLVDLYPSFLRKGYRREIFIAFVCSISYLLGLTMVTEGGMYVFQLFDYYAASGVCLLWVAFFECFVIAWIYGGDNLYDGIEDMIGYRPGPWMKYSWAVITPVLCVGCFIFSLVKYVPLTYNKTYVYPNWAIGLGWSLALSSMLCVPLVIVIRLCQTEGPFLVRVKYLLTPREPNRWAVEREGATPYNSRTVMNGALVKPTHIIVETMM
inactive: saracatinib -0.011 | sotrastaurin 0.041 | alvocidib -0.031 | Tubastatin A -0.143 | [1] -0.029 | defactinib -0.051 | rucaparib 0.065 | [2] -0.061 | encorafenib -0.051 | [3] -0.009 | [4] -0.1 | filanesib -0.013 | zotarolimus -0.017 | idasanutlin -0.066 | alisertib -0.031 | [5] -0.066 | gefitinib -0.044 | [6] 0.041 | lapatinib -0.012 | pictilisib 0.072

STK26 (UniProt Q9P289)
UniProt Q9P289, sequence (Q9P289 whole entry, looked up): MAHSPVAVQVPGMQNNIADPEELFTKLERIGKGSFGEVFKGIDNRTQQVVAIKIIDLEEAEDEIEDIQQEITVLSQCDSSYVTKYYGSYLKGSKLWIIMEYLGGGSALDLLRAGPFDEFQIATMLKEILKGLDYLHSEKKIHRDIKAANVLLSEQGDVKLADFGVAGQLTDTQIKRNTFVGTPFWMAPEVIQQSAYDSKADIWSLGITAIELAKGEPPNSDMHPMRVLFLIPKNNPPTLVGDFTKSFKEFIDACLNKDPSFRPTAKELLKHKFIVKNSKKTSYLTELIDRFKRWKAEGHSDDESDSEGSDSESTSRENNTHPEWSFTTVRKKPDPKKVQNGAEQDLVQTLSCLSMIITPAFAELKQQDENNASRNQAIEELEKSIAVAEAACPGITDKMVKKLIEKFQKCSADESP
inactive: saracatinib -0.027 | sotrastaurin 0.009 | alvocidib 0.018 | Tubastatin A -0.049 | [1] -0.057 | defactinib 0.067 | rucaparib -0.005 | [2] -0.001 | encorafenib 0.032 | [3] 0.054 | [4] 0.018 | filanesib -0.147 | zotarolimus -0.03 | idasanutlin 0.045 | alisertib -0.059 | [5] 0.069 | gefitinib -0.037 | [6] 0.009 | lapatinib 0.019 | pictilisib -0.105

SNX12 isoform 1 (UniProt Q9UMY4)
UniProt Q9UMY4, sequence (Q9UMY4 whole entry, looked up): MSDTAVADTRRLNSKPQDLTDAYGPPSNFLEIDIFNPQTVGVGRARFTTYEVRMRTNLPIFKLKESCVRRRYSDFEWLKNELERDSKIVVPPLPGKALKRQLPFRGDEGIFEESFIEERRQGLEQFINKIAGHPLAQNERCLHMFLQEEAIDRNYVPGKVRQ
inactive: saracatinib 0.035 | sotrastaurin 0.07 | alvocidib 0 | Tubastatin A 0.013 | [1] 0.059 | defactinib -0.025 | rucaparib -0.025 | [2] -0.028 | encorafenib 0.15 | [3] -0.037 | [4] -0.029 | filanesib -0.027 | zotarolimus -0.007 | idasanutlin 0.039 | alisertib 0.005 | [5] -0.008 | gefitinib 0.035 | [6] 0.09 | lapatinib -0.006 | pictilisib -0.002

SQSTM1 (UniProt Q13501)
UniProt Q13501, sequence (Q13501 whole entry, looked up): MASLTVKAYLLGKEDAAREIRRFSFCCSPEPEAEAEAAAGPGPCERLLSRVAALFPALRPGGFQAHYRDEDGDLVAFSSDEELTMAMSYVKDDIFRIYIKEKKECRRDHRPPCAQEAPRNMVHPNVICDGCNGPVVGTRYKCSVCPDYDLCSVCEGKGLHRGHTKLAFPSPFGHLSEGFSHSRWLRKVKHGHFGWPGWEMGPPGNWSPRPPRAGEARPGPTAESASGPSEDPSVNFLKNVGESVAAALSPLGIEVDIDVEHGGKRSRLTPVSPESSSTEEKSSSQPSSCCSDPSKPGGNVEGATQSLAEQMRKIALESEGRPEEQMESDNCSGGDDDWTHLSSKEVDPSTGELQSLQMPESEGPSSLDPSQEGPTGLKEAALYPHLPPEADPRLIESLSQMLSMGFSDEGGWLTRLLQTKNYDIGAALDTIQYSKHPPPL
inactive: saracatinib -0.038 | sotrastaurin -0.073 | alvocidib -0.149 | Tubastatin A -0.022 | [1] -0.024 | defactinib -0.074 | rucaparib -0.021 | [2] -0.048 | encorafenib 0.012 | [3] 0.051 | [4] 0.047 | filanesib 0.011 | zotarolimus -0.167 | idasanutlin 0.072 | alisertib -0.016 | [5] -0.136 | gefitinib -0.022 | [6] 0.058 | lapatinib -0.012 | pictilisib -0.112

TEX264 (UniProt Q9Y6I9)
UniProt Q9Y6I9, sequence (Q9Y6I9 whole entry, looked up): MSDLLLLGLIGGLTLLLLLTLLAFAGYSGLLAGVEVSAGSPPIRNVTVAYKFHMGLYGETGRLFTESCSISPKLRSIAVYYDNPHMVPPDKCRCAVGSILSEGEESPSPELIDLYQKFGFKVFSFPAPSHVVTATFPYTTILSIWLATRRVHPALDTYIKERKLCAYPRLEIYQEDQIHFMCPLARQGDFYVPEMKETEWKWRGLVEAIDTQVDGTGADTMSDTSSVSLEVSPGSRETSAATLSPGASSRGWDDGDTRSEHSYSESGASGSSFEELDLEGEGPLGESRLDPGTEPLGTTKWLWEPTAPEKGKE
inactive: saracatinib -0.041 | sotrastaurin -0.027 | alvocidib -0.036 | Tubastatin A -0.077 | [1] 0.13 | defactinib 0.112 | rucaparib 0.407 | encorafenib -0.039 | [3] 0.071 | [4] 0.07 | filanesib -0.169 | zotarolimus 0.059 | idasanutlin -0.076 | alisertib -0.042 | [5] 0.163 | gefitinib 0.164 | [6] -0.046 | lapatinib 0.421 | pictilisib 0.321
active: [2] 0.629

SRSF2 (UniProt Q01130)
UniProt Q01130, sequence (Q01130 whole entry, looked up): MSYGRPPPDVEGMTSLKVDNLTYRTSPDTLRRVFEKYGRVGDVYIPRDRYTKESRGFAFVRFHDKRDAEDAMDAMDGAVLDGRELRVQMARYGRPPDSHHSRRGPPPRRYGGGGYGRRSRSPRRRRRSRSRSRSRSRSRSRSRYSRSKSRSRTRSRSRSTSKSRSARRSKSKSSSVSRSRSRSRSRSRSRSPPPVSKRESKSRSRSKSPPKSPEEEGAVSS
inactive: saracatinib -0.008 | sotrastaurin 0.089 | alvocidib 0.218 | Tubastatin A -0.034 | [1] -0.1 | defactinib 0.052 | rucaparib 0.078 | [2] -0.001 | encorafenib -0.013 | [3] 0.076 | [4] -0.071 | filanesib 0.118 | zotarolimus 0 | idasanutlin 0.123 | alisertib -0.076 | [5] -0.003 | gefitinib 0.038 | [6] 0.024 | lapatinib 0.039 | pictilisib 0.027

SUPT16H (UniProt Q9Y5B9)
active: defactinib -0.476
inactive: saracatinib -0.125 | sotrastaurin -0.209 | alvocidib -0.359 | Tubastatin A 0.374 | [1] 0.034 | rucaparib -0.104 | [2] 0.024 | encorafenib 0.113 | [3] -0.138 | [4] 0.106 | filanesib -0.026 | zotarolimus 0.104 | idasanutlin -0.057 | alisertib 0.12 | [5] -0.036 | gefitinib 0.062 | [6] -0.023 | lapatinib 0.035 | pictilisib 0.011

TAF9 (UniProt Q16594)
UniProt Q16594, sequence (Q16594 whole entry, looked up): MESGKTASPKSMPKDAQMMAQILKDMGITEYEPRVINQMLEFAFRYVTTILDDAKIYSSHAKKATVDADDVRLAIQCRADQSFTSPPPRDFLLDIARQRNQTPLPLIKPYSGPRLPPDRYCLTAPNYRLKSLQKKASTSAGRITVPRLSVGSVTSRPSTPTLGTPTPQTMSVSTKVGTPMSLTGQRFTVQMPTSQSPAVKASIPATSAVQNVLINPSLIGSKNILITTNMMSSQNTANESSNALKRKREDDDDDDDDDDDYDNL
inactive: saracatinib 0.076 | sotrastaurin 0.021 | alvocidib 0.142 | Tubastatin A -0.023 | [1] -0.1 | defactinib 0.016 | rucaparib -0.019 | [2] -0.065 | encorafenib -0.048 | [3] 0.103 | [4] 0.066 | filanesib 0.109 | zotarolimus -0.018 | idasanutlin 0.056 | alisertib -0.109 | [5] 0.024 | gefitinib 0.01 | [6] 0.019 | lapatinib -0.028 | pictilisib -0.017

STAT5A (UniProt P42229)
UniProt P42229, sequence (P42229 whole entry, looked up): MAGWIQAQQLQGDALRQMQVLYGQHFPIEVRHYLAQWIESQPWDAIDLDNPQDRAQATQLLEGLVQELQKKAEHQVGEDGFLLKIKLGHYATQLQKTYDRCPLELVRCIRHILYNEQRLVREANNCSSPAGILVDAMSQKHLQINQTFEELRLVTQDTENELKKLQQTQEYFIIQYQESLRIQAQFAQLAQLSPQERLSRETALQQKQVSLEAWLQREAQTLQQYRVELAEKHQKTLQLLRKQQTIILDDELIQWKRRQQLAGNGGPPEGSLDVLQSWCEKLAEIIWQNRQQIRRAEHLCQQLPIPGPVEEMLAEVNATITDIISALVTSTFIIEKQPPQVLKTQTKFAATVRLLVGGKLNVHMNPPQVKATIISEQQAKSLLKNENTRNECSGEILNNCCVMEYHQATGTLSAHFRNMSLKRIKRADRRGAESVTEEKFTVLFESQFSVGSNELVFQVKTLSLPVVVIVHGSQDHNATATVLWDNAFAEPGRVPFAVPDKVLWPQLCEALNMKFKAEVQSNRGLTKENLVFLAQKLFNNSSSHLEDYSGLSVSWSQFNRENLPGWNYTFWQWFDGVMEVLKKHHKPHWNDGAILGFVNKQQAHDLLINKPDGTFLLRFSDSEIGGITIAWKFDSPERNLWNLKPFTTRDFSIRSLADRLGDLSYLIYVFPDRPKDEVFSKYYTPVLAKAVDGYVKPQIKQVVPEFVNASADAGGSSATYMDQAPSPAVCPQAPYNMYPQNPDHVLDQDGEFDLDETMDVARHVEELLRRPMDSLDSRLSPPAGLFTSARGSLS
inactive: saracatinib -0.093 | sotrastaurin -0.14 | alvocidib -0.151 | Tubastatin A 0.088 | [1] -0.001 | defactinib -0.273 | rucaparib 0.006 | [2] 0.054 | encorafenib 0.088 | [3] -0.059 | [4] 0.034 | filanesib 0.018 | zotarolimus 0.094 | idasanutlin 0.032 | alisertib -0.056 | [5] 0.009 | gefitinib 0.047 | [6] -0.128 | lapatinib 0 | pictilisib -0.096

SSX2 (UniProt Q16385)
UniProt Q16385, sequence (Q16385 whole entry, looked up): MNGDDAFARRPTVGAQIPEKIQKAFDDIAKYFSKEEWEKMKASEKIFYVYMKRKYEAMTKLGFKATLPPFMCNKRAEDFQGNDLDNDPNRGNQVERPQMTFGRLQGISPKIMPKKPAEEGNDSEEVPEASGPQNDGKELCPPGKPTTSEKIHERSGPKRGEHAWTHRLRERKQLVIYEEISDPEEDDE
inactive: saracatinib 0.017 | sotrastaurin -0.028 | alvocidib 0.024 | Tubastatin A 0.062 | [1] 0.066 | defactinib -0.114 | rucaparib 0.025 | [2] -0.078 | encorafenib 0.021 | [3] -0.012 | [4] 0.083 | filanesib 0.009 | zotarolimus -0.014 | idasanutlin -0.021 | alisertib 0.035 | [5] 0.025 | gefitinib 0.032 | [6] 0.004 | lapatinib -0.011 | pictilisib 0.064
